Inconclusive results are not listed. Activity calls are given as the source filed them.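 Rule for the calls, unless noted: active = inhibition over a set limit, the all-compound mean plus 3 SD, in both replicate runs; inconclusive = over that limit in just one replicate run; inactive = at or under that limit in both runs.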
Legend:
[1] = OD615 S. cerevisiae growth inhibition, permissive medium, pilot counter-assay, permissive growth control for S. cerevisiae lifespan shortening project (AID 705;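 active = growth inhibition above 25% in both replicates, a cutoff set 3 SD above the mean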); conditions: OD615, 24 h, at 10 µM, stronger effect = higher value
[2] = viability gain of MRP-1-high H69AR cells under doxorubicin, pilot screen, MRP-1 activator project, CellTiter-Glo, duplicate (AID 807;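 active = viability increase at or above a cutoff of the median across tested compounds plus 3 SD, cut at about 8.5% in these data, passing the limit was not always enough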;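 note: compound pretreatment 18-22 h then 72 h combined with doxorubicin; 0% = doxorubicin alone and 100% = vehicle without doxorubicin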); conditions: H69AR viability with doxorubicin, CellTiter-Glo luminescence; at 10 µM; stronger effect = higher value
[3] = growth suppression of beta-catenin knockout HCT116, pilot screen, human colon tumor cells (AID 823;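 active = cell viability at or below a set limit in both duplicate runs, the limit being the all-compound median minus 4 SD, cut at about 23% in these data, passing the limit was not always enough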;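 note: 0% = wells killed by 20 µM Hyamine and 100% = untreated DMSO cell wells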); conditions: CellTiter-Glo, 60 h, at 10 µM, stronger effect = lower value
[4] = growth suppression of PTEN-deleted HCT116, pilot screen, cell-based, HCT116 clonal line, CellTiter-Glo (AID 824;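 active = viability at or below 27.92% in each of two runs, the all-compound median minus 4 SD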;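 note: 0% = 20 µM Hyamine control and 100% = vehicle cell control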); conditions: 60 h, at 10 µM, stronger effect = lower value
[5] = inhibitors of the yeast RAM network, pilot screen, dse1pr::URA3 reporter, 5-FOA selection (AID 869);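 note: 0% = DMSO wells with no growth and 100% = 10 µM 1-NA-PP1 with full growth; RAM network block rescues cells from 5-FOA so hits raise OD615 growth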; conditions: S. cerevisiae dse1pr::URA3 5-FOA growth, OD615, 2 d; at 10 µM; stronger effect = higher value; strain carries analog-sensitive mutant Cbk1 kinase
[6] = RAM signaling pathway blockade in yeast – S. cerevisiae, Pdr1DBD-CYC8 efflux-inhibited sensitized strain, primary screen (AID 1298;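 active = RAM network inhibition above 8.4% in each of two replicates, 3 SD over the compound average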;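 note: 0% = DMSO untreated cells without growth and 100% = 10 µM 1-NA-PP1 full growth; higher means more yeast growth rescued from 5-FOA killing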); conditions: S. cerevisiae cbk1-as DSE1-URA3 strain, 5-FOA growth OD615, 2 d; at 50 µM; stronger effect = higher value
[7] = Restrictive medium S. cerevisiae growth inhibition, OD615, pilot screen of yeast lifespan reduction project, restrictive growth control (AID 706;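 active = growth inhibition above a set limit, 3 SD over mean compound inhibition, in both replicates, cut at about 43% in these data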;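 note: modified DeaD lifespan yeast strain shifted to restrictive glucose medium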); conditions: OD615, 48 h, at 10 µM, stronger effect = higher value
[8] = reducers of endogenous Her2 protein level, primary screen, SKBR3 breast tumor cells, AlphaScreen, ATP viability (AID 461;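 active = Her2 level under about 52% in both replicate screens, with viability over 70% of control, limit read from the data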;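 for Her2 level: lower value means less Her2 protein in the cells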;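 for viability: percent of carrier control wells set as 100% viability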); conditions: 18-24 h, measured here: SKBR3 viability, ATP luminescence, at 10 µM
[9] = biological target: Receptor tyrosine-protein kinase erbB-2 (Homo sapiens) (UniProt P04626); assay: as above; conditions: 18-24 h, at 10 µM, stronger effect = lower value
Receptor tyrosine-protein kinase erbB-2 (Homo sapiens), sequence (P04626 whole entry, looked up): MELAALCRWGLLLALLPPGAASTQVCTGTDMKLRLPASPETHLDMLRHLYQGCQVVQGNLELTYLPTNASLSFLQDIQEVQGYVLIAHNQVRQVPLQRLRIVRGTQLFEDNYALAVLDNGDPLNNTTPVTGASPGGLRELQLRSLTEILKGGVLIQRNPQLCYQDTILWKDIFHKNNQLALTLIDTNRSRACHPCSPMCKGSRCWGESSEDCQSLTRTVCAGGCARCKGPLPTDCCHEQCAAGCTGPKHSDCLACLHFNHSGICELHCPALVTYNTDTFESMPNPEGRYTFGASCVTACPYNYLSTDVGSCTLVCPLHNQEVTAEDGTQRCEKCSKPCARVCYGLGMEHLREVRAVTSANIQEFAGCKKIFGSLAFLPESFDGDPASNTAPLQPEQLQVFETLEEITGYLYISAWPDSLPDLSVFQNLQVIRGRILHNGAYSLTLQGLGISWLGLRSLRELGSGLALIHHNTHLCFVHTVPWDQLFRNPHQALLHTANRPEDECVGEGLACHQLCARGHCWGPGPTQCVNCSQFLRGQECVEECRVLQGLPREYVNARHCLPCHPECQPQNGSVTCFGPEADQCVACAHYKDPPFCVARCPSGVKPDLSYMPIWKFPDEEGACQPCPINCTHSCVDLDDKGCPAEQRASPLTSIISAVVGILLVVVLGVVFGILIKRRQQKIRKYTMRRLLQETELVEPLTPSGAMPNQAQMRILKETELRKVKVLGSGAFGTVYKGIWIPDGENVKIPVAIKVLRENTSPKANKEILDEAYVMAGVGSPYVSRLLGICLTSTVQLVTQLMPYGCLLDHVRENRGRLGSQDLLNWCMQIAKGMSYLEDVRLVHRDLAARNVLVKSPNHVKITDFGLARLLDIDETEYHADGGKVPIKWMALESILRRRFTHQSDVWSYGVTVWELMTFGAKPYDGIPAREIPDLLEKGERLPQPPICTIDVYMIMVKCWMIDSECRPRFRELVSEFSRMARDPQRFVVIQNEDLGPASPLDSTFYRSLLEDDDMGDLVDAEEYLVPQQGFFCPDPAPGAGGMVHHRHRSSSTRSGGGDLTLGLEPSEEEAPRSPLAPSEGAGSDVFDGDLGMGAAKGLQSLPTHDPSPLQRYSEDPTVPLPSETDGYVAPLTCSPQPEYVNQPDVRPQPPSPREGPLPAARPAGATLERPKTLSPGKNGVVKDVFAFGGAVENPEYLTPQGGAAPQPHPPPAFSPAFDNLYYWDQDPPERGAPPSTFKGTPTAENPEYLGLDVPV

[10] = SK-BR-3 cell growth inhibitors, pilot screen, 24 h, human (AID 572;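 active = viability at or below 10% of carrier control in both of two separate runs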;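 note: compound exposure lasted between 18 and 24 h rather than exactly 24 h; 100% = carrier-treated control wells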); conditions: SK-BR-3 viability, CellTiter-Glo luminescence, at 10 µM, stronger effect = lower value
[11] = HUVEC growth inhibition – cell-based, human, primary screen (AID 575;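 active = viability at or below 30% in both replicate assays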;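 note: 100% = median of untreated cell wells with 0.1% DMSO on each plate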); conditions: HUVEC proliferation, CellTiter-Glo luminescence, 72 h; at 10 µM; stronger effect = lower value
[12] = growth inhibitors of H69AR lung tumor, primary screen, human, duplicate replicates (AID 580;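 active = viability at or under a set limit in both replicates, limit being median viability minus 3 SD, cut at about 48% in these data, passing the limit was not always enough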;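 note: 100% = mean luminescence of untreated wells and 0% = no signal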); conditions: H69AR lung tumor cells viability, ATP luminescence, 72 h; at 10 µM; stronger effect = lower value
[13] = reversal of MRP1-mediated doxorubicin resistance, pilot screen, H69AR cells, doxorubicin co-treatment (AID 601;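 active = viability loss from added drug above about 55%, and viability with drug at most 40%, in both replicates, limit read from the data, passing the limit was not always enough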); conditions: CellTiter-Glo, 72 h, at 10 µM; for differential viability (reversal): stronger effect = higher value
[14] = H69AR cells + 2 uM doxorubicin, measured here: viability with 2 uM doxorubicin, stronger effect = lower value
[15] = H69AR cells, compound alone cytotoxicity

COC(=O)Cn1c(=NC(=O)CSC(C)=O)sc2ccccc21
inactive: growth inhibition [1] 4.79% | viability increase [2] -1.9% | viability [3] 98.5% | viability [4] 101% | inhibition [5] 2.89% | RAM network inhibition [6] 5.91%

COC(=O)c1cc(CSc2nc3ccc(C)cc3[nH]2)oc1C
inactive: growth inhibition [7] 4.74% | viability increase [2] -0.15% | viability [3] 46.6% | viability [4] 63.5% | inhibition [5] 0.105% | RAM network inhibition [6] 4.81%

CCOc1ccc2nc(N3CCC(C(=O)N4CCN(c5ncccn5)CC4)CC3)sc2c1
inactive: growth inhibition [7] 25.2% | viability increase [2] -3.04% | viability [3] 82.1% | viability [4] 90.9% | inhibition [5] 1.76% | RAM network inhibition [6] -1.59%

O=C(CSc1nnc(-c2ccccn2)n1Cc1ccco1)c1ccccc1
inactive: growth inhibition [1] 0.135% | viability increase [2] -3.34% | viability [3] 98.1% | viability [4] 95.2% | inhibition [5] 0.485% | RAM network inhibition [6] 7.41%

Cc1ccc(OCC(=O)Nc2cc(-c3nn4c(C)nnc4s3)ccc2C)cc1
inactive: growth inhibition [1] 0.12% | viability increase [2] -4.09% | viability [3] 93.7% | viability [4] 88% | inhibition [5] 3.09% | RAM network inhibition [6] 10.7%

Cc1csc(NC(=O)CSc2nnc(Cc3cccn3C)n2CCc2ccccc2)n1
inactive: growth inhibition [1] 11% | viability increase [2] -3.58% | viability [3] 87.1% | viability [4] 82.6% | inhibition [5] 0.505% | RAM network inhibition [6] 9.43%

COc1ccc(OCC(=O)Nc2cc(OC)cc(OC)c2)cc1
inactive: growth inhibition [7] 7.43% | viability increase [2] -3.71% | viability [3] 88.7% | viability [4] 93.9% | inhibition [5] -0.89% | RAM network inhibition [6] -2.47%

Cc1ccc(/C=c2/sc3nnc(-c4ccccc4Cl)n3c2=O)o1
inactive: growth inhibition [1] -7.07% | viability increase [2] -5% | viability [3] 90.9% | viability [4] 93% | inhibition [5] 0.785% | RAM network inhibition [6] 3.46%

CCC(C)N1CC23C=CC(O2)C(C(=O)OC)C3C1=O (stereo not drawn)
inactive: growth inhibition [1] 0.035% | viability increase [2] 1.12% | viability [3] 109% | viability [4] 106% | inhibition [5] 0.115% | RAM network inhibition [6] 1.34%

CCOc1cccc(C(=O)Nc2cc(-c3nn4c(C)nnc4s3)ccc2C)c1
inactive: growth inhibition [1] 9.19% | viability increase [2] -4.79% | viability [3] 100% | viability [4] 93.6% | inhibition [5] 0.07% | RAM network inhibition [6] 2.22%

O=C(O)C1CC=CCC1C(=O)NCc1cn2ccccc2n1 (stereo not drawn)
inactive: growth inhibition [7] -15.1% | viability increase [2] -2.16% | viability [3] 103% | viability [4] 96.1% | inhibition [5] 2.84% | RAM network inhibition [6] 4.32%

CCCc1nc2sc3c(SCC(=O)NCc4ccco4)ncnc3c2c2c1CCC2
inactive: growth inhibition [1] -1.16% | viability increase [2] -6.5% | viability [3] 47.4% | inhibition [5] 2.37% | RAM network inhibition [6] 4.21%

COc1ccc(OCc2nnc3n2N=C(c2ccc(Br)cc2)CS3)cc1
inactive: growth inhibition [1] 3.29% | viability increase [2] 2.18% | viability [3] 70% | viability [4] 72.2% | inhibition [5] 0.955% | RAM network inhibition [6] 3.18%

O=C(O)c1cc2c(s1)-c1ccccc1OC2
inactive: growth inhibition [1] 6.14% | viability increase [2] -4.32% | viability [3] 96.9% | viability [4] 98.7% | inhibition [5] 0.165% | RAM network inhibition [6] -2.9%

CCOC(=O)CNC(=O)CSc1nnc(-c2ccco2)n1Cc1ccco1
inactive: growth inhibition [1] 6.66% | viability increase [2] -2.83% | viability [3] 97.2% | viability [4] 98.2% | inhibition [5] 0.765% | RAM network inhibition [6] 3.76%

CCc1ccc(Cn2nnc(C(=O)NCc3ccccc3OC)c2N)cc1
inactive: growth inhibition [7] 5.92% | viability increase [2] -2.2% | viability [3] 95% | viability [4] 92% | inhibition [5] 1.81% | RAM network inhibition [6] 4.95%

COc1ccc(NC(=O)CSc2nnc(Cn3c(=O)sc4ccccc43)n2C)c(OC)c1
inactive: growth inhibition [1] 2.11% | viability increase [2] -4.82% | viability [3] 101% | viability [4] 92.7% | inhibition [5] -0.285% | RAM network inhibition [6] 1.01%

COc1ccccc1C(=O)Nc1cc(-c2nn3c(C)nnc3s2)ccc1C
inactive: growth inhibition [1] 12.8% | viability increase [2] -3.73% | viability [3] 114% | viability [4] 97.8% | inhibition [5] 1.22% | RAM network inhibition [6] 4.87%

O=C(CSCc1ccco1)Nc1cc(C(F)(F)F)ccc1N1CCOCC1
inactive: viability increase [2] -5.7% | viability [3] 63.4% | viability [4] 79.1% | inhibition [5] 1.91% | RAM network inhibition [6] 4.46%

Nc1ccc2[nH]ncc2c1
inactive: Her2 level [9] 106% | viability [10] 80.5% | viability [11] 84.1% | viability [12] 100% | differential viability (reversal) ([13]; H69AR cells + 2 uM doxorubicin) -6.96%
80.5%: viability [8]
107%: viability [13, 14]
100%: viability [13, 15]

CC(=O)N[C@@H](CS)C(=O)O
inactive: Her2 level [9] 105% | viability [10] 105% | viability [11] 90.8% | viability [12] 101% | differential viability (reversal) ([13]; H69AR cells + 2 uM doxorubicin) 12.8%
105%: viability [8]
101%: viability [13, 15]
88.6%: viability [13, 14]

Reference: PubChem BioAssay
